These results are taken from PubChem BioAssay (Tox21).

Assay [1] can be described thus: qHTS RealTime-Glo MT Cell Viability Assay in HEK293 cells - 0 hour (AID 1224880). Further: top concentration of the series differs between compounds; nearly all actives have a fitted effect of over 45% in size. The method, boiled down:
(§1)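 600 cells/well were plated with the nonlytic NanoLuc/prosubstrate reagent, pre-incubated 5 h, then given 23 nL of compound in DMSO. Incubation at 37 C for 40 h, with luminescence from viable-cell-reduced substrate read repeatedly from 0 h.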
A general note: In qHTS, concentration-response curves come from the screen itself.

Assay [2] in a line: A CellTox Green Cytotoxicity Assay to monitor cytotoxicity in HEK293 cells - 32 hour (AID 1224881). Further: nearly all actives have a fitted effect of over 40% in size. An outline of the steps:
(§2)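 HEK293 cells, 600/well, were preincubated 5 hours and then exposed to compounds at 37 C for up to 40 hours. A cell-impermeant cyanine dye staining dead-cell DNA was read by fluorescence at 0, 8, 16, 24, 32 and 40 h time points.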

Assay [3] in a line: A CellTox Green Cytotoxicity Assay to monitor cytotoxicity in HepG2 cells - 0 hour (AID 1224882). Further: nearly all actives have a fitted effect of over 35% in size. An outline of the steps: (§3)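 HepG2 cells, 600/well, preincubated 5 h with CellTox Green dye, then exposed to Tox21 compounds in DMSO at 37 C for up to 40 h. Dead-cell DNA fluorescence read at the indicated time point.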
Assay [4] is described as follows: A CellTox Green Cytotoxicity Assay to monitor cytotoxicity in HepG2 cells - 32 hour (AID 1224883). Further: nearly all actives have a fitted effect of over 50% in size. Further: potency means the concentration at half of the fitted maximal effect. The method, boiled down:
as §3

A short description of assay [5]: A CellTox Green Cytotoxicity Assay to monitor cytotoxicity in HEK293 cells - 8 hour (AID 1224884). Further: nearly all actives have a fitted effect of over 35% in size. An outline of the steps: as §2
Assay [6] is described as follows: qHTS RealTime-Glo MT Cell Viability Assay in HepG2 cells - 16 hour (AID 1224885). Further: nearly all actives have a fitted effect of over 50% in size. An outline of the steps: (§4)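 HepG2 cells were seeded at 600 cells/well together with NanoLuc luciferase and a cell-permeant prosubstrate, preincubated 5 h at 37 C/5% CO2, then pin-dosed with compounds in DMSO. Nonlytic luminescence from viable cells was read at each time point.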
The nature of assay [7]: qHTS RealTime-Glo MT Cell Viability Assay in HEK293 cells - 24 hour (AID 1224886). Further: nearly all actives have a fitted effect of over 50% in size. Further: potency means the concentration at half of the fitted maximal effect. An outline of the steps:
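HEK293 cells were seeded at 600 cells/well together with NanoLuc luciferase and cell-permeant prosubstrate, preincubated 5 h at 37 C/5% CO2, then given compound in DMSO by pintool. Luminescence from viable-cell prosubstrate reduction was read repeatedly over 40 h.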

Assay [8] can be described thus: A CellTox Green Cytotoxicity Assay to monitor cytotoxicity in HEK293 cells - 16 hour (AID 1224888). Further: nearly all actives have a fitted effect of over 35% in size. The method, boiled down: as §2
A short description of assay [9]: qHTS RealTime-Glo MT Cell Viability Assay in HepG2 cells - 0 hour (AID 1224889). Further: nearly all actives have a fitted effect of over 50% in size. The method, boiled down: as §4
Assay [10] in a line: qHTS RealTime-Glo MT Cell Viability Assay in HEK293 cells - 8 hour (AID 1224887). An outline of the steps:
as §1

Each structure is given as a SMILES string. Where “and” joins values, the source holds several entries; their conditions need not be identical. Equal values may be shown once. Results filed as inconclusive are left out. Some compounds were tested as several samples or in several runs, with calls that do not always agree. Calls of active or inactive are those of the source. The call rests on the fitted dose curve; in most records, active means well fitted curve in the direction sought with a large enough effect in the repeat runs; inconclusive means weak or mixed curves; inactive means no such curve, though single readings can be large; an effect the other way counts as inactive or inconclusive.

Regarding `Nc1ccn([C@H]2CC[C@@H](CO)O2)c(=O)n1`, the Potency entry in [1], in [2], in assay [3], in assay [4], in assay [5] and in assay [6] was “inactive” in each case. In addition, the Potency entry in [7], in assay [8] and in assay [9] was “inactive” in each case.
Turning to `Cc1ccc(O)cc1`, the Potency result in assay [2], in assay [3], in assay [4], in assay [5], in [6] and in assay [7] was “inactive” throughout. Also, the Potency result in assay [8] and in assay [9] was “inactive” each time.
With `CCCCC(CC)COC(=O)/C=C/c1ccc(OC)cc1` (configuration not stated), the Potency result in [2], in [3], in assay [4], in [5], in assay [6] and in [7] was “inactive” in each case. The Potency entry in assay [10], in [8] and in [9] was “inactive” each time.
For the molecule `O=C(O)C(=O)O`, the Potency entry in assay [2], in assay [3], in assay [4], in [5], in assay [6] and in [7] was “inactive” throughout. Moreover, the Potency result in [8] and in [9] was “inactive” each time.
On to `CC(=O)OCC(COC(C)=O)OC(C)=O`, for which the Potency result in assay [2], in [3], in assay [4], in assay [5], in assay [6] and in assay [7] was “inactive” each time. The Potency entry in assay [10], in assay [8] and in assay [9] was “inactive” in each case.
As for `Oc1ccc(/C=C/c2cc(O)cc(O)c2)cc1`, the Potency entry in [2], in assay [3], in assay [5], in assay [6], in assay [8] and in [9] was “inactive” in each case.
As to `O=C(O)c1[nH]n(-c2ccc(S(=O)(=O)O)cc2)c(=O)c1N=Nc1ccc(S(=O)(=O)O)cc1`, the Potency entry in assay [2], in assay [3], in assay [4], in assay [5], in assay [6] and in [7] was “inactive” each time. Moreover, the Potency result in assay [8] and in [9] was “inactive” throughout.
As for `CCCCC1C(=O)N(c2ccccc2)N(c2ccccc2)C1=O`, the Potency entry in assay [2], in assay [3], in assay [4], in [5], in [6] and in assay [7] was “inactive” in each case. Also, the Potency entry in assay [8] is “inactive”.
In the case of `C1N2CN3CN1CN(C2)C3`, the Potency entry in assay [2], in assay [3], in assay [4], in assay [5], in [6] and in [7] was “inactive” each time. The Potency entry in [8] and in assay [9] was “inactive” in each case.
In the case of `Nc1ccc(S(=O)(=O)c2ccc(N)cc2)cc1`, the Potency result in [2], in assay [3], in [4], in assay [5], in assay [6] and in assay [7] was “inactive” throughout. In addition, the Potency result in assay [10], in assay [8] and in assay [9] was “inactive” in each case.
In the case of `NNC(=O)c1ccncc1`, the Potency result in assay [2], in [3], in assay [4], in assay [5], in assay [6] and in assay [7] was “inactive” in each case. The Potency entry in assay [8] and in [9] was “inactive” each time.
Turning to `O=c1cc[nH]c(=S)[nH]1`, the Potency entry in [2], in [3], in [4], in assay [5], in assay [6] and in [7] was “inactive” throughout. Besides, the Potency entry in assay [8] and in assay [9] was “inactive” each time.
For `CC(C)[C@@H]1CC[C@@H](C)C[C@H]1O`, the Potency entry in [2], in [3], in assay [4], in assay [5], in [6] and in assay [7] was “inactive” each time. Also, the Potency entry in assay [8] and in assay [9] was “inactive” in each case.
Regarding `NC(=O)c1cnccn1`, the Potency entry in assay [2], in assay [3], in assay [4], in assay [5], in assay [6] and in assay [7] was “inactive” throughout. The Potency entry in assay [8] and in assay [9] was “inactive” in each case.
Take `CCCC(O)C(CC)CO` (configuration not stated): the Potency result in assay [2], in [3], in assay [4], in assay [5], in [6] and in assay [7] was “inactive” in each case. Moreover, the Potency result in assay [10], in assay [8] and in assay [9] was “inactive” in each case.
For the molecule `NC(=O)NC1NC(=O)NC1=O` (configuration not stated), the Potency entry in [2], in assay [3], in assay [4], in assay [5], in [6] and in [7] was “inactive” each time. Moreover, the Potency entry in assay [10], in assay [8] and in assay [9] was “inactive” in each case.
On to `CCCC(CCC)C(=O)O`, for which the Potency entry in assay [2], in assay [3], in assay [4], in assay [5], in assay [6] and in [7] was “inactive” in each case. The Potency entry in [10], in [8] and in [9] was “inactive” in each case.
On to `N=C(N)c1ccc(OCCCCCOc2ccc(C(=N)N)cc2)cc1`, for which the Potency result in [2], in assay [3], in assay [5], in assay [6], in assay [8] and in assay [9] was “inactive” throughout. Besides, the Potency in assay [4] was 48.8 µM (active) and inactive; in assay [7], 19.4 µM (active) and 18.6 µM (active).
Consider `O=NO`, for which the Potency result in assay [2], in assay [3], in assay [4], in [5], in assay [6] and in assay [7] was “inactive” each time. Further, the Potency result in assay [10], in assay [8] and in [9] was “inactive” each time.
